# What was measured:
# Experiment in all cases: SPOT peptide array binding signal intensity (averaged, normalized) (arbitrary units (background-subtracted, floor 0; scale differs between SH3 domains)); higher = stronger binding of the SH3 domain to the peptide
# AgAbp1 = molecular target: AgAbp1
# Outline: (§1)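 Four yeast species supplied the SH3 domains, which were expressed as GST fusions in E. coli BL21(DE3) and purified on glutathione Sepharose. Incubation with cellulose membranes carrying synthetic 15-mer peptides, cysteines exchanged for serines, ran overnight at 4°C at 10 μg/ml in TBS-based blocking buffer. Binding signal is reported as normalized, background-subtracted spot intensity averaged over replicates, in arbitrary units not shared between domains.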
# AgBbc1 = molecular target: AgBbc1
# Outline: as §1
# AgBem1-D1 = molecular target: AgBem1-D1
# Outline: as §1
# AgBzz1-D1 = molecular target: AgBzz1-D1
# Outline: as §1
# AgBzz1-D2 = molecular target: AgBzz1-D2
# Outline: as §1
# AgCyk3 = molecular target: AgCyk3
# Outline: as §1
# AgFus1 = molecular target: AgFus1
# Outline: as §1
# AgHof1 = molecular target: AgHof1
# Outline: as §1
# AgHse1 = molecular target: AgHse1
# Outline: as §1
# AgLsb1 = molecular target: AgLsb1
# Outline: as §1
# AgLsb4 = molecular target: AgLsb4
# Outline: as §1
# AgMyo5 = molecular target: AgMyo5
# Outline: as §1
# AgNbp2 = molecular target: AgNbp2
# Outline: as §1
# AgRvs167 = molecular target: AgRvs167
# Outline: as §1
# AgSho1 = molecular target: AgSho1
# Outline: as §1
# AgSla1-D1-D2 = molecular target: AgSla1-D1-D2
# Outline: as §1
# AgSla1-D3 = molecular target: AgSla1-D3
# Outline: as §1
# CaAbp1-D1 = molecular target: CaAbp1-D1
# Outline: as §1
# CaAbp1-D2 = molecular target: CaAbp1-D2
# Outline: as §1
# CaBbc1 = molecular target: CaBbc1
# Outline: as §1
# CaBem1-D1 = molecular target: CaBem1-D1
# Outline: as §1
# CaBzz1-D1 = molecular target: CaBzz1-D1
# Outline: as §1
# CaBzz1-D2 = molecular target: CaBzz1-D2
# Outline: as §1
# CaCyk3 = molecular target: CaCyk3
# Outline: as §1
# CaFus1 = molecular target: CaFus1
# Outline: as §1
# CaHof1 = molecular target: CaHof1
# Outline: as §1
# CaHse1 = molecular target: CaHse1
# Outline: as §1
# CaLsb1 = molecular target: CaLsb1
# Outline: as §1
# CaLsb4 = molecular target: CaLsb4
# Outline: as §1
# CaMyo5 = molecular target: CaMyo5
# Outline: as §1
# CaNbp2 = molecular target: CaNbp2
# Outline: as §1
# CaRvs167 = molecular target: CaRvs167
# Outline: as §1
# CaRvs167-3 = molecular target: CaRvs167-3
# Outline: as §1
# CaSho1 = molecular target: CaSho1
# Outline: as §1
# CaSla1-D1-D2 = molecular target: CaSla1-D1-D2
# Outline: as §1
# CaSla1-D3 = molecular target: CaSla1-D3
# Outline: as §1
# ScAbp1 = molecular target: ScAbp1
# Outline: as §1
# ScBbc1 = molecular target: ScBbc1
# Outline: as §1
# ScBem1-D1 = molecular target: ScBem1-D1
# Outline: as §1
# ScBzz1-D1 = molecular target: ScBzz1-D1
# Outline: as §1
# ScBzz1-D2 = molecular target: ScBzz1-D2
# Outline: as §1
# ScCyk3 = molecular target: ScCyk3
# Outline: as §1
# ScFus1 = molecular target: ScFus1
# Outline: as §1
# ScHof1 = molecular target: ScHof1
# Outline: as §1
# ScHse1 = molecular target: ScHse1
# Outline: as §1
# ScLsb1 = molecular target: ScLsb1
# Outline: as §1
# ScLsb2 = molecular target: ScLsb2
# Outline: as §1
# ScLsb3 = molecular target: ScLsb3
# Outline: as §1
# ScLsb4 = molecular target: ScLsb4
# Outline: as §1
# ScMyo3 = molecular target: ScMyo3
# Outline: as §1
# ScMyo5 = molecular target: ScMyo5
# Outline: as §1
# ScNbp2 = molecular target: ScNbp2
# Outline: as §1
# ScPex13 = molecular target: ScPex13
# Outline: as §1
# ScRvs167 = molecular target: ScRvs167
# Outline: as §1
# ScSho1 = molecular target: ScSho1
# Outline: as §1
# ScSla1-D1-D2 = molecular target: ScSla1-D1-D2
# Outline: as §1
# ScSla1-D3 = molecular target: ScSla1-D3
# Outline: as §1
# SpAbp1-D1 = molecular target: SpAbp1-D1
# Outline: as §1
# SpBbc1 = molecular target: SpBbc1
# Outline: as §1
# SpBzz1-D1 = molecular target: SpBzz1-D1
# Outline: as §1
# SpBzz1-D2 = molecular target: SpBzz1-D2
# Outline: as §1
# SpCyk3 = molecular target: SpCyk3
# Outline: as §1
# SpHof1 = molecular target: SpHof1
# Outline: as §1
# SpHof1-2 = molecular target: SpHof1-2
# Outline: as §1
# SpHof1-3 = molecular target: SpHof1-3
# Outline: as §1
# SpHse1 = molecular target: SpHse1
# Outline: as §1
# SpLsb1 = molecular target: SpLsb1
# Outline: as §1
# SpLsb4 = molecular target: SpLsb4
# Outline: as §1
# SpMyo1 = molecular target: SpMyo1
# Outline: as §1
# SpNbp2 = molecular target: SpNbp2
# Outline: as §1
# SpPex13 = molecular target: SpPex13
# Outline: as §1
# SpRvs167 = molecular target: SpRvs167
# Outline: as §1
# SpSla1-D1-D2 = molecular target: SpSla1-D1-D2
# Outline: as §1
# SpSla1-D3 = molecular target: SpSla1-D3
# Outline: as §1
binder,measurement,setting,value
RVRKTHVPASKRPSG,SPOT peptide array binding signal intensity,AgAbp1,81.5
same,SPOT peptide array binding signal intensity,AgBbc1,105
same,SPOT peptide array binding signal intensity,AgBem1-D1,48.5
same,SPOT peptide array binding signal intensity,AgBzz1-D1,2
same,SPOT peptide array binding signal intensity,AgBzz1-D2,≤ 0
same,SPOT peptide array binding signal intensity,AgCyk3,1
same,SPOT peptide array binding signal intensity,AgFus1,118
same,SPOT peptide array binding signal intensity,AgHof1,7
same,SPOT peptide array binding signal intensity,AgHse1,210
same,SPOT peptide array binding signal intensity,AgLsb1,0.75
same,SPOT peptide array binding signal intensity,AgLsb4,18
same,SPOT peptide array binding signal intensity,AgMyo5,≤ 0
same,SPOT peptide array binding signal intensity,AgNbp2,91
same,SPOT peptide array binding signal intensity,AgRvs167,1
same,SPOT peptide array binding signal intensity,AgSho1,5
same,SPOT peptide array binding signal intensity,AgSla1-D1-D2,18
same,SPOT peptide array binding signal intensity,AgSla1-D3,1.5
same,SPOT peptide array binding signal intensity,CaAbp1-D1,919
same,SPOT peptide array binding signal intensity,CaAbp1-D2,520
same,SPOT peptide array binding signal intensity,CaBbc1,188
same,SPOT peptide array binding signal intensity,CaBem1-D1,18
same,SPOT peptide array binding signal intensity,CaBzz1-D1,30
same,SPOT peptide array binding signal intensity,CaBzz1-D2,48.8
same,SPOT peptide array binding signal intensity,CaCyk3,7.5
same,SPOT peptide array binding signal intensity,CaFus1,200
same,SPOT peptide array binding signal intensity,CaHof1,0.5
same,SPOT peptide array binding signal intensity,CaHse1,9.75
same,SPOT peptide array binding signal intensity,CaLsb1,0.5
same,SPOT peptide array binding signal intensity,CaLsb4,33
same,SPOT peptide array binding signal intensity,CaMyo5,≤ 0
SLSRRRFSLPSMPNV,SPOT peptide array binding signal intensity,AgAbp1,83.5
same,SPOT peptide array binding signal intensity,AgBbc1,114
same,SPOT peptide array binding signal intensity,AgBem1-D1,418
same,SPOT peptide array binding signal intensity,AgBzz1-D1,44.5
same,SPOT peptide array binding signal intensity,AgBzz1-D2,72.5
same,SPOT peptide array binding signal intensity,AgCyk3,6.5
same,SPOT peptide array binding signal intensity,AgFus1,404
same,SPOT peptide array binding signal intensity,AgHof1,158
same,SPOT peptide array binding signal intensity,AgHse1,1010
same,SPOT peptide array binding signal intensity,AgLsb1,1240
same,SPOT peptide array binding signal intensity,AgLsb4,41.5
same,SPOT peptide array binding signal intensity,AgMyo5,3
same,SPOT peptide array binding signal intensity,AgNbp2,97.5
same,SPOT peptide array binding signal intensity,AgRvs167,5
same,SPOT peptide array binding signal intensity,AgSho1,28
same,SPOT peptide array binding signal intensity,AgSla1-D1-D2,60
same,SPOT peptide array binding signal intensity,AgSla1-D3,6
same,SPOT peptide array binding signal intensity,CaAbp1-D1,872
same,SPOT peptide array binding signal intensity,CaAbp1-D2,370
same,SPOT peptide array binding signal intensity,CaBbc1,471
same,SPOT peptide array binding signal intensity,CaBem1-D1,112
same,SPOT peptide array binding signal intensity,CaBzz1-D1,183
same,SPOT peptide array binding signal intensity,CaBzz1-D2,189
same,SPOT peptide array binding signal intensity,CaCyk3,87.5
same,SPOT peptide array binding signal intensity,CaFus1,1080
same,SPOT peptide array binding signal intensity,CaHof1,0.5
same,SPOT peptide array binding signal intensity,CaHse1,62.8
same,SPOT peptide array binding signal intensity,CaLsb1,13
same,SPOT peptide array binding signal intensity,CaLsb4,52.5
same,SPOT peptide array binding signal intensity,CaMyo5,14.5
same,SPOT peptide array binding signal intensity,CaNbp2,282
same,SPOT peptide array binding signal intensity,CaRvs167,27
same,SPOT peptide array binding signal intensity,CaRvs167-3,152
same,SPOT peptide array binding signal intensity,CaSho1,477
same,SPOT peptide array binding signal intensity,CaSla1-D1-D2,471
same,SPOT peptide array binding signal intensity,CaSla1-D3,133
same,SPOT peptide array binding signal intensity,ScAbp1,94
same,SPOT peptide array binding signal intensity,ScBbc1,26.5
same,SPOT peptide array binding signal intensity,ScBem1-D1,28
same,SPOT peptide array binding signal intensity,ScBzz1-D1,54
same,SPOT peptide array binding signal intensity,ScBzz1-D2,29.5
same,SPOT peptide array binding signal intensity,ScCyk3,192
same,SPOT peptide array binding signal intensity,ScFus1,256
same,SPOT peptide array binding signal intensity,ScHof1,3
same,SPOT peptide array binding signal intensity,ScHse1,1590
same,SPOT peptide array binding signal intensity,ScLsb1,348
same,SPOT peptide array binding signal intensity,ScLsb2,42
same,SPOT peptide array binding signal intensity,ScLsb3,181
same,SPOT peptide array binding signal intensity,ScLsb4,9.5
same,SPOT peptide array binding signal intensity,ScMyo3,9.5
same,SPOT peptide array binding signal intensity,ScMyo5,9.25
same,SPOT peptide array binding signal intensity,ScNbp2,350
same,SPOT peptide array binding signal intensity,ScPex13,38
same,SPOT peptide array binding signal intensity,ScRvs167,37.3
same,SPOT peptide array binding signal intensity,ScSho1,743
same,SPOT peptide array binding signal intensity,ScSla1-D1-D2,636
same,SPOT peptide array binding signal intensity,ScSla1-D3,97.8
same,SPOT peptide array binding signal intensity,SpAbp1-D1,416
same,SPOT peptide array binding signal intensity,SpBbc1,8
same,SPOT peptide array binding signal intensity,SpBzz1-D1,311
same,SPOT peptide array binding signal intensity,SpBzz1-D2,1.75
same,SPOT peptide array binding signal intensity,SpCyk3,18
same,SPOT peptide array binding signal intensity,SpHof1,248
same,SPOT peptide array binding signal intensity,SpHof1-2,58.5
same,SPOT peptide array binding signal intensity,SpHof1-3,440
same,SPOT peptide array binding signal intensity,SpHse1,662
same,SPOT peptide array binding signal intensity,SpLsb1,270
same,SPOT peptide array binding signal intensity,SpLsb4,106
same,SPOT peptide array binding signal intensity,SpMyo1,15.5
same,SPOT peptide array binding signal intensity,SpNbp2,235
same,SPOT peptide array binding signal intensity,SpPex13,49
same,SPOT peptide array binding signal intensity,SpRvs167,14
same,SPOT peptide array binding signal intensity,SpSla1-D1-D2,5
same,SPOT peptide array binding signal intensity,SpSla1-D3,19
